The text below walks through data of PubChem BioAssay AID1625 (Sanford-Burnham Center for Chemical Genomics, 2009).

Hit rate of the full screen: of about 190,000 compounds, about 570 (0.3%) were called active.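 The calls were made as follows: active = z-score above 3 at 5 µM with at least 500 cells counted in the well; inconclusive = wells under 500 cells, flagged as cytotoxic or low count; inactive = the rest.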 Shown is part of a subset that was picked to be rich in actives.

The experiment can be described thus: up-regulation of insulin promoter-GFP reporter – imaging, high-content screening, mouse beta cells (AID 1625).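 As to cell count: total cells summed across four imaged fields per well.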 The following applies: MIN6 insulin promoter-GFP reporter, at 5 µM; cell count: measured here: cytotoxicity, nuclei count; z-score: stronger effect = higher value.
For the compound `CN1CCN(C(=O)/C(=C\c2cccs2)NC(=O)c2cccs2)CC1`, the cell count is 1240 cells and the z-score is 6.06 (active).

`CN1CCN(C(c2cc3cc4c(cc3[nH]c2=O)OCCO4)c2nnnn2C2CCCC2)CC1` (stereo not given): the cell count turned out to be 1180 cells and the z-score is -0.16 (inactive).

Consider `CNC(=S)NNC(=O)c1cccn(Cc2ccccc2)c1=O`, for which the cell count is 1390 cells and the z-score was -0.17 (inactive).

`CN(CCCNC(=O)CN1C(=O)CC(C)(C)S(=O)(=O)c2ccccc21)C1CCCCC1`: the cell count worked out at 1010 cells and the z-score was 3.03 (active).

As for `CCOc1cccc(SCc2noc(C(=O)NC(C)C)c2C(=O)O)c1`, the cell count was determined as 1590 cells and the z-score was -0.64 (inactive).

For `CN(c1ccccc1)c1ccc(/C=c2\s/c(=C(/C#N)C(=O)C(C)(C)C)n(Cc3ccco3)c2=O)cc1`, the cell count was found to be 1460 cells and the z-score was 12.8 (active).

Take `CCCCOc1ccc(CON(C(C)=O)C(C)=O)cc1Cl`: the cell count is 1140 cells and the z-score was -0.26 (inactive).

As to `CS(=O)(=O)c1ccc2nnn(OCC(=O)Nc3cccc(C#N)c3)c2c1`, the cell count stood at 1340 cells and the z-score was -0.14 (inactive).

On to `Cc1cc(C(=O)N/N=C/c2ccc(N3CCOCC3)cc2)c(C)o1`, for which the cell count was determined as 987 cells and the z-score was 0.32 (inactive).

On to `Cc1ccc(C(=O)N/C(=C/c2cccs2)C(=O)N2CCCCC2)cc1`, for which the cell count worked out at 1270 cells and the z-score was 0.22 (inactive).

`COc1ccc(-c2[nH]ncc2CN(Cc2nccn2C)C(C)C)cc1F`: the cell count was determined as 1490 cells and the z-score is -1.07 (inactive).

Turning to `CC(=O)c1ccc(-c2ccc(Cn3c(C)nc4cc(N)c(C)nc43)cc2)cc1`, the cell count is 1520 cells and the z-score is 0.28 (inactive).

On to `CCOC(=O)CN(C(=O)COc1nc(-c2ccccc2)cc(C)c1C#N)c1ccc(F)cc1`, for which the cell count turned out to be 1080 cells and the z-score is -0.04 (inactive).

As for `CN1CCN(C(=O)/C(=C\c2ccc3c(c2)OCO3)NC(=O)c2cccs2)CC1`, the cell count worked out at 1300 cells and the z-score is 0.04 (inactive).

Regarding `COc1cc2c(C(=O)N3CCN(C)CC3)c(CSc3ccccc3)n(C)c2cc1Br`, the cell count came out at 1290 cells and the z-score is -0.8 (inactive).

Turning to `Cc1nn(-c2ccccc2)c(Cl)c1C(=O)Nc1ccccc1`, the cell count came out at 1480 cells and the z-score was -0.05 (inactive).

On to `Cc1ccc(-c2nnn(CC(=O)N(CCO)C(C(=O)NC(C)(C)C)c3ccncc3)n2)cc1` (stereo not given), for which the cell count amounted to 1330 cells and the z-score is -0.54 (inactive).

Turning to `CCOc1ccc(NC(=S)N2CCC(N(C)CC3CCCO3)CC2)cc1` (stereo not given), the cell count was determined as 1410 cells and the z-score is 3.59 (active).

As for `CN1CCN(c2ccc(S(=O)(=O)N3CCOCC3)cc2NC(=O)CCc2ccccc2)CC1`, the cell count is 1040 cells and the z-score was 0.32 (inactive).

With `CCN(CC)c1ccc(C(=O)N/N=C/c2ccc(N3CCOCC3)cc2)cc1`, the cell count was 1830 cells and the z-score was 3.38 (active).

Take `CC(C)NC(=O)/C(C#N)=C\c1ccc(N(C)C)c(Br)c1`: the cell count was 1460 cells and the z-score is 0.33 (inactive).

With `C=CCNC(=S)N1CCN(CCN=Cc2c(C)[nH]n(-c3ccc([N+](=O)[O-])cc3)c2=O)CC1`, the cell count worked out at 1470 cells and the z-score is 1.08 (inactive).

For `COc1ccc(N2C(=O)C(Cc3ccccc3)NC2=S)cc1` (stereo not given), the cell count was determined as 1180 cells and the z-score was 0.5 (inactive).

Take `O=C(CSc1ccc(-c2ccccc2)nn1)NCC1CCCO1` (stereo not given): the cell count was found to be 1230 cells and the z-score was 3.02 (active).

Turning to `O=C(CNC(=O)c1ccccc1)NCC(=O)OCC(=O)c1ccccc1`, the cell count worked out at 1240 cells and the z-score was -0.32 (inactive).

`COc1ccccc1N1CCN(C(=O)CSc2ncnc3c2cnn3-c2ccc(C)c(C)c2)CC1`: the cell count amounted to 959 cells and the z-score was -0.23 (inactive).

As for `COc1ccc(-c2nnn(CC(=O)N(CCO)C(C(=O)NC3CCCC3)c3ccc(F)cc3)n2)cc1` (stereo not given), the cell count stood at 941 cells and the z-score is 3.28 (active).

Turning to `COc1ccc(OC)c(CNC(=O)c2cc(=O)[nH]c3ccc(S(=O)(=O)N4CCCC4)cc23)c1`, the cell count came to 1540 cells and the z-score is -0.29 (inactive).

As for `CCc1nnc(NC(=O)CCC(=O)O)s1`, the cell count was found to be 879 cells and the z-score was -0.23 (inactive).

For `COc1cccc(NCCC(=O)c2cccc([N+](=O)[O-])c2)c1`, the cell count is 1430 cells and the z-score was -0.59 (inactive).

On to `CCCCNC(=O)c1onc(CSc2cccc(OC)c2)c1C(=O)O`, for which the cell count was 1420 cells and the z-score is -0.14 (inactive).

Take `Cc1c(C(=O)N2CCCc3ccccc32)sc2nc(-c3ccccc3)cn12`: the cell count was determined as 661 cells and the z-score is 1.22 (inactive).

In the case of `O=C(Cc1ccccc1)N1N=C(c2ccncc2)CC1(O)C(F)(F)F` (stereo not given), the cell count is 1110 cells and the z-score was -0.48 (inactive).

Regarding `CC(=O)N1N=C(c2ccncc2)OC1(Cc1ccccc1)Cc1ccccc1`, the cell count turned out to be 1090 cells and the z-score is 0.04 (inactive).

On to `CC(C)OP(=O)(OC(C)C)C(Nc1ccccc1)c1cccc([N+](=O)[O-])c1` (stereo not given), for which the cell count is 992 cells and the z-score was -0.35 (inactive).

For `CCn1c2ccccc2c2cc(NC(=O)Nc3ccc([N+](=O)[O-])cc3C)ccc21`, the cell count came out at 1070 cells and the z-score was -0.69 (inactive).

As to `CC(=O)Nc1nc(C)c(-c2csc(Nc3ccc(S(N)(=O)=O)cc3)n2)s1`, the cell count was determined as 1500 cells and the z-score was -2.49 (inactive).

On to `CCN(CC)CCNCC(=O)Nc1ccc(Oc2ccccc2)cc1`, for which the cell count is 919 cells and the z-score was -0.39 (inactive).

For `[O-][N+]12CCCCC1CCCC2CO` (stereo not given), the cell count turned out to be 977 cells and the z-score is 0.05 (inactive).

`O=c1c(-c2ccc(Cl)cc2)[n+]([O-])c2ccccc2n1OCc1nc2ccccc2[nH]1`: the cell count amounted to 1200 cells and the z-score was -1.15 (inactive).

Turning to `CC(C)N1CCC(NC(=O)Nc2ccccc2)CC1`, the cell count was found to be 1410 cells and the z-score was -0.24 (inactive).

Consider `COc1ccc([N+](=O)[O-])cc1N(CC(O)CN(CC(C)C)CC(C)C)S(=O)(=O)c1ccc(C)cc1` (stereo not given), for which the cell count is 984 cells and the z-score is 0.3 (inactive).

Take `CCCCCOC(=O)C1=C(C)Nc2nnnn2C1c1ccc(OC)c(OC)c1OC` (stereo not given): the cell count came to 1410 cells and the z-score is 3.26 (active).

Consider `Cc1ccc(CNC(=O)C2CC(=O)N(C3CCCCCCC3)C2)cc1` (stereo not given), for which the cell count was found to be 1550 cells and the z-score is -0.31 (inactive).

On to `OC(c1ccccc1)C(CN1CCOCC1)c1ccccc1` (stereo not given), for which the cell count came to 1160 cells and the z-score is -0.19 (inactive).

Take `CCOc1cc2c(cc1OCC)C(C(=O)O)C(c1ccc(OC)c(O)c1)N(C)C2=O` (stereo not given): the cell count was 1550 cells and the z-score is 0.1 (inactive).

`O=C(CC1Nc2ccccc2NC1=O)Nc1ccccc1NC(=O)CC1Nc2ccccc2NC1=O` (stereo not given): the cell count was determined as 1140 cells and the z-score was 0.1 (inactive).

As to `O=C(CCn1nnc2ccccc2c1=O)N[C@@H](Cc1c[nH]c2ccccc12)C(=O)O`, the cell count came to 1030 cells and the z-score was 0.15 (inactive).

As for `CCc1ccc(S(=O)(=O)Nc2ccc(C)c(NS(C)(=O)=O)c2)cc1`, the cell count stood at 1030 cells and the z-score was 0.6 (inactive).

Consider `COc1ccccc1CNC(=O)CCn1c(=O)sc2ccccc21`, for which the cell count came to 1300 cells and the z-score was -0.13 (inactive).

In the case of `Cc1cccc(-n2c(C)cc(/C=N/NC(N)=S)c2C)c1`, the cell count is 1370 cells and the z-score was 0.39 (inactive).

`Cn1ccc(NC(=O)Nc2ccc(Cl)cc2)n1`: the cell count was determined as 1320 cells and the z-score was 0.16 (inactive).

For the compound `COc1ccc(Nc2cc(=O)n(-c3ccccc3)c3c2c(=O)n(C)c(=O)n3C)cc1`, the cell count was determined as 991 cells and the z-score was 0.04 (inactive).

For the compound `O=C(Nc1nnc(Cc2ccccc2)s1)c1cnccn1`, the cell count came to 1430 cells and the z-score was 0.26 (inactive).

With `Cc1ccc(C(=O)NC(=S)NCc2cccnc2)cc1`, the cell count was 1660 cells and the z-score is 1.63 (inactive).

As for `CC1=NNC(=O)C1CC(=O)N/N=C/c1ccncc1` (stereo not given), the cell count was determined as 1010 cells and the z-score was 1.19 (inactive).

As to `Cc1ccc(-n2c(Cc3cccs3)nnc2SCC(=O)OC(C)C)cc1`, the cell count amounted to 993 cells and the z-score was 3.05 (active).

For the compound `Cc1cc(C)c(NC(=O)CN2C(=O)NC(Cc3ccccc3)C2=O)c(C)c1` (stereo not given), the cell count is 1480 cells and the z-score is 0.2 (inactive).

As for `CC(C)CN(CC(C)C)CC(O)CN(c1ccccc1)S(=O)(=O)c1ccccc1[N+](=O)[O-]` (stereo not given), the cell count was 1100 cells and the z-score was -1.15 (inactive).

For the compound `COC(=O)c1scc(S(=O)(=O)C(C)(C)C)c1-n1cccc1`, the cell count worked out at 1430 cells and the z-score is 0.89 (inactive).

On to `Cn1c(SCC(=O)c2ccc(F)cc2)nnc1-c1ccccn1`, for which the cell count stood at 1430 cells and the z-score was -0.19 (inactive).

On to `O=C(NCCc1csc(-c2ccccc2)n1)c1ccccc1F`, for which the cell count came to 879 cells and the z-score was 4.15 (active).

For `O=C(NNC(=S)NC(=O)c1cn(-c2ccccc2)nc1-c1ccccc1)c1ccncc1`, the cell count was 1140 cells and the z-score was -0.61 (inactive).

Consider `CC(C)(C)c1cc(C(=O)NCc2cccnc2)ccn1`, for which the cell count is 1480 cells and the z-score was 4.34 (active).

`COc1ccc(C2C(C(=O)N3CCN(c4ccc(OC)cc4)CC3)c3ccccc3C(=O)N2C)cc1` (stereo not given): the cell count was found to be 1330 cells and the z-score is -1.17 (inactive).

With `Cc1oc(-c2ccccc2F)nc1CS(=O)(=O)CC(=O)NCCCN(C)C1CCCCC1`, the cell count was determined as 1560 cells and the z-score was 0.14 (inactive).

Take `N#C/C(=C\N1CCOCC1)S(=O)(=O)c1ccc(Cl)cc1`: the cell count amounted to 930 cells and the z-score is -0.15 (inactive).

Take `CCc1cccc(CC)c1NC(=S)Nc1ccc2cn[nH]c2c1`: the cell count is 1180 cells and the z-score was -0.06 (inactive).

In the case of `CC(C)(C)c1ccc(CCC2OCC(CN3CCOCC3)O2)cc1` (stereo not given), the cell count was 1070 cells and the z-score is -0.91 (inactive).

With `Cc1ccc(SC(C)C(=O)NCc2ccc(F)cc2)cc1` (stereo not given), the cell count worked out at 1600 cells and the z-score is 0.03 (inactive).

With `O=C(COC(=O)CNC(=O)c1ccco1)Nc1ccc(F)cc1`, the cell count is 1320 cells and the z-score is -0.26 (inactive).

For the compound `O=C(O)C(c1ccccc1)C1(O)CCCCC1` (stereo not given), the cell count was 1390 cells and the z-score is 0.43 (inactive).

`COc1ccc(OC)c(-c2csc(NC(=O)C3=NNC(=O)CC3)n2)c1`: the cell count was 1110 cells and the z-score was 1.47 (inactive).

In the case of `COc1ccc(C(=O)C2CCCN(C(=O)c3cc4nc(C)cc(C)n4n3)C2)cc1F` (stereo not given), the cell count was 1470 cells and the z-score was -0.02 (inactive).

As to `CCOc1ccc(NC(=S)N2CCCCCC2)cc1`, the cell count is 1240 cells and the z-score was -0.11 (inactive).

Turning to `CC(=O)Nc1ccc(CC#N)cc1`, the cell count is 1210 cells and the z-score is -0.63 (inactive).

As for `COc1ccccc1Nc1nc(N)nc(CSC(=S)N2CCOCC2)n1`, the cell count amounted to 1080 cells and the z-score is -0.34 (inactive).

As to `O=C(NCCc1ccccn1)c1cccnc1Oc1ccc(Cl)cc1`, the cell count amounted to 1560 cells and the z-score was -0.11 (inactive).

Consider `O=C(CCCN1C(=O)/C(=C/c2ccccc2)SC1=S)Nc1ccc(O)cc1`, for which the cell count was 1550 cells and the z-score was -0.31 (inactive).

Consider `CCc1cc(C(=O)OC)c(NC(=O)CC2Sc3ccc(C(F)(F)F)cc3NC2=O)s1` (stereo not given), for which the cell count stood at 1330 cells and the z-score is 3.33 (active).

Regarding `Cc1ccc(C(=O)N/C(=C\c2ccco2)C(=O)N2CCSCC2)cc1C`, the cell count was 1360 cells and the z-score was -0.32 (inactive).

`COc1ccc(NC(=O)CCN2C(=O)/C(=C/c3ccc4c(c3)OCO4)SC2=S)cc1`: the cell count worked out at 965 cells and the z-score was -0.34 (inactive).

As to `CCOc1ccc(C2C(C(=O)O)c3ccccc3C(=O)N2CCN2CCOCC2)cc1` (stereo not given), the cell count was found to be 1350 cells and the z-score is 4.94 (active).

Consider `Cc1ccc(NNC(=O)C2CCC2)cc1C`, for which the cell count turned out to be 1450 cells and the z-score is -0.26 (inactive).

For the compound `N/C(=N/O)c1cccn1Cc1ccccc1[N+](=O)[O-]`, the cell count amounted to 1470 cells and the z-score was 0.02 (inactive).
